Reference: PubChem BioAssay (NCATS)
Records with an inconclusive call do not appear. Unless noted, the call rests on the fitted dose curve; in most records, active means well fitted curve in either direction with a large enough effect (not every such curve was filed as active); inconclusive means small, poorly fitted or top-dose-only effect, or another doubt; inactive means flat fitted curve, though single readings scatter.

What was measured:
[1] = AP1 Signaling Pathway (AID 357); settings: ME-180 AP-1-bla reporter, EGF-induced, beta-lactamase ratio, 5 h; at 17.2 µM (top of the series) unless noted; further: on the % scale 0 is the no-effect control and ±100 the full control effect
In short: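 AP-1-bla ME-180 cells with beta-lactamase reporter under AP-1 response element, stimulated with EC50 EGF; compounds titrated, 5 hours at 37 degrees Celsius. CCF4 read at 460/530 nm ratio; positive and negative modulators judged by AC50.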

[2] = NFAT Signaling Pathway (AID 444); settings: Jurkat NFAT-bla M1, carbachol, beta-lactamase ratio, 5 h; at 17.2 µM (top of the series) unless noted;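 further: carbachol stimulus at about its EC50 of 1 µM final; on the % scale 0 is the no-effect control and ±100 the full control effect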
In short: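 Read-out: CCF4 FRET ratio (460 nm/530 nm) after 1 h RT dye loading, used for %activity and AC50 from titration series. Cells: Jurkat NFAT-β-lactamase/M1 line, treated with compound plus 1 uM carbachol for 5 h, 37 °C.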

[3] = Stat Signaling Pathway (AID 446); settings: ME-180 (cervical carcinoma) SIE beta-lactamase reporter, IL-6 stimulated, 5 h; at 17.2 µM (top of the series) unless noted;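 further: ME-180 cervical cancer cells given 40 pM IL-6 alongside compound; SIE-controlled beta-lactamase reporter measured as 460/530 nm FRET emission ratio; on the % scale 0 is the no-effect control and ±100 the full control effect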
In short: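 Normalization used AC90 stimulation (300 pM IL-6) and AC90 inhibition (125 nM pan-JAK inhibitor at 40 pM IL-6). The underlying signal is SIE-driven beta-lactamase in ME-180 cells after 5 h IL-6 exposure with compound.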

[4] = biological target: Glucocorticoid receptor (Homo sapiens) (UniProt P04150); test: GR-GFP Redistribution (AID 450;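 active means compounds whose dose series gives a full or clear partial fitted curve of increased nuclear translocation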; further: potency means the concentration at half of the fitted maximal effect)
Sequence of Glucocorticoid receptor (Homo sapiens) (P04150 whole entry, looked up): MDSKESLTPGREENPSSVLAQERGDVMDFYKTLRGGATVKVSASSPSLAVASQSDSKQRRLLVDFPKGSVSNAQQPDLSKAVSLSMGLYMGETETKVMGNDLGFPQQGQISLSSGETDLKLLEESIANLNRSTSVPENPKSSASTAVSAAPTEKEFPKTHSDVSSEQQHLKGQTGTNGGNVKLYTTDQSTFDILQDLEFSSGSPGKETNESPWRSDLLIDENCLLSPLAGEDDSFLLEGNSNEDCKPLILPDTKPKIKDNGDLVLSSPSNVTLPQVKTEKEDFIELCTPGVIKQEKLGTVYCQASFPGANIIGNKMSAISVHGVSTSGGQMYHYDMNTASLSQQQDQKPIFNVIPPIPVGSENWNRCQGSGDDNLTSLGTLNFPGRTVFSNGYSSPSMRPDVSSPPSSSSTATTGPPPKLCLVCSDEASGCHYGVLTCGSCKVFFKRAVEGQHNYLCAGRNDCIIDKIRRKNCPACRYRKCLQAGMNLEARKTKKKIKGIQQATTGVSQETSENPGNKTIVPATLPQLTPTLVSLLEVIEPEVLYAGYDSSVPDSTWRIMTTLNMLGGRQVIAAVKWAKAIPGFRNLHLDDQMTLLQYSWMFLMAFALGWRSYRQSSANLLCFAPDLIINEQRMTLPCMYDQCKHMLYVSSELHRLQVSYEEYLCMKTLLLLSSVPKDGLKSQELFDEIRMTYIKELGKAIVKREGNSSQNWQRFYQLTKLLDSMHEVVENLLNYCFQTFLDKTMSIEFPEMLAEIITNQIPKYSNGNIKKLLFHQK

Clc1ccc2nc(CSc3nc4ccccc4o3)cn2c1
inactive: activity change, negative = inhibition [1] -4.14% | activity change, negative = inhibition [2] 1.67% | activity, negative = inhibition [3] -8.83% | Potency [4] > 20.6 µM

CCOc1ccc(/C(O)=C2/C(=O)C(=O)N(c3nc(C)c(C)s3)C2c2ccco2)cc1 (stereo not drawn)
inactive: activity change, negative = inhibition [1] -13.5% | activity change, negative = inhibition [2] 20.9% | activity, negative = inhibition [3] -19% | Potency [4] > 20.6 µM

CSC1=C(C#N)C(c2ccc(C)s2)CC(=O)N1 (stereo not drawn)
inactive: activity change, negative = inhibition [1] -7.45% | activity change, negative = inhibition [2] -2.53% | activity, negative = inhibition [3] 7.78% | Potency [4] > 20.6 µM

CN1CCN(/C=N/c2sc3c(c2C#N)CCCCC3)CC1
inactive: activity change, negative = inhibition [1] 4.68% | activity change, negative = inhibition [2] 11.9% | activity, negative = inhibition [3] -3.82% | Potency [4] > 20.6 µM

Cc1ccc(N(CC(=O)O)C2SC(=O)NC2=O)cc1 (stereo not drawn)
inactive: activity change, negative = inhibition [1] 12.3% | activity change, negative = inhibition [2] 0.868% | activity, negative = inhibition [3] 6.57% | Potency [4] > 20.6 µM

CC1(C)C/C(=C(/C#N)C(N)=O)CCO1
inactive: activity change, negative = inhibition [1] -0.694% | activity change, negative = inhibition [2] 2.44% | activity, negative = inhibition [3] 4.37% | Potency [4] > 20.6 µM

CC(C)Nc1nc(NC(C)C)nc(N(C)n2cnnc2)n1
inactive: activity change, negative = inhibition [1] 9.58% | activity change, negative = inhibition [2] -6.19% | activity, negative = inhibition [3] 4.66% | Potency [4] > 20.6 µM

O=S(=O)(c1ccccc1)N(CC(O)CN1CCCCC1)c1ccccc1 (stereo not drawn)
inactive: activity change, negative = inhibition [1] -4.48% | activity change, negative = inhibition [2] -23% | activity, negative = inhibition [3] 3.01% | Potency [4] > 20.6 µM

COc1ccc(Nc2nc(Nc3ccc(OC)cc3)nc(-n3[nH]c(=O)c(C)c3C)n2)cc1
inactive: activity change, negative = inhibition [1] 22.4% | activity change, negative = inhibition [2] -1.75% | activity, negative = inhibition [3] 8.62% | Potency [4] > 20.6 µM

COC(=O)c1cc(Br)c(=O)n(Cc2cccnc2)c1
inactive: activity change, negative = inhibition [1] 2.36% | activity change, negative = inhibition [2] 10.7% | activity, negative = inhibition [3] 9.48% | Potency [4] > 20.6 µM

C=CCn1c(=N)c(C(=O)OCC)cc2c(=O)n3cccc(C)c3nc21
inactive: activity change, negative = inhibition [1] 15.5% | activity change, negative = inhibition [2] -23.4% | activity, negative = inhibition [3] 28.1% | Potency [4] > 20.6 µM

Nc1c(C(=O)NCc2ccco2)sc2nc(N3CCOCC3)c3c(c12)CCCC3
inactive: activity change, negative = inhibition [1] -27.5% | activity change, negative = inhibition [2] 16.8% | activity, negative = inhibition [3] -13.4% | Potency [4] > 20.6 µM

CC1CN(c2oc(-c3ccccc3Cl)nc2C#N)CC(C)O1 (stereo not drawn)
inactive: activity change, negative = inhibition [1] 6.37% | activity change, negative = inhibition [2] -6.23% | activity, negative = inhibition [3] 9.86% | Potency [4] > 20.6 µM

C=C(C)Cn1c(-c2ccc(OC)cc2)nc2ccccc21
inactive: activity change, negative = inhibition [1] -23.2% | activity change, negative = inhibition [2] 3.93% | activity, negative = inhibition [3] 5.37% | Potency [4] > 20.6 µM

C=CCn1c(SCC(=O)NC23CC4CC(CC(C4)C2)C3)nc(O)cc1=O
inactive: activity change, negative = inhibition [1] 8.04% | activity change, negative = inhibition [2] -3.75% | activity, negative = inhibition [3] -2.84% | Potency [4] > 20.6 µM

O=C(Nc1nnc(SCc2ccccc2F)s1)c1ccco1
inactive: activity change, negative = inhibition [1] -5.32% | activity change, negative = inhibition [2] 11.2% | activity, negative = inhibition [3] -4.78% | Potency [4] > 20.6 µM

Cc1nc(-c2coc3cc(OCC(=O)O)ccc3c2=O)cs1
inactive: activity change, negative = inhibition [1] 7.54% | activity change, negative = inhibition [2] -2.11% | activity, negative = inhibition [3] 3.59% | Potency [4] > 20.6 µM

Clc1ccc(-n2ncc3c(N4CCCC4)ncnc32)cc1
inactive: activity change, negative = inhibition [1] 3% | activity change, negative = inhibition [2] 6.28% | activity, negative = inhibition [3] -0.254% | Potency [4] > 20.6 µM

CCN(CC)CCN1C(=O)C(=O)/C(=C(/O)c2ccc(OC)cc2)C1c1ccco1 (stereo not drawn)
inactive: activity change, negative = inhibition [1] -1.18% | activity change, negative = inhibition [2] -15.2% | activity, negative = inhibition [3] 3.92% | Potency [4] > 20.6 µM

Cc1nc(Nc2ncc3c(n2)CC(C)(C)CC3=O)nc2ccccc12
inactive: activity change, negative = inhibition [1] -5.98% | activity change, negative = inhibition [2] 10.6% | activity, negative = inhibition [3] -25% | Potency [4] > 20.6 µM

COc1ccccc1Nc1ncnc2c1cnn2-c1cccc(C)c1
inactive: activity change, negative = inhibition [1] -28.5% | activity change, negative = inhibition [2] -14.7% | activity, negative = inhibition [3] -6.58% | Potency [4] > 20.6 µM

COCCn1c(SCc2c(F)cccc2Cl)nc2c1c(=O)[nH]c(=O)n2C
inactive: activity change, negative = inhibition [1] -17.8% | activity change, negative = inhibition [2] -0.711% | activity, negative = inhibition [3] -1.06% | Potency [4] > 20.6 µM

COc1cc(C2C(C#N)=C(N)Oc3cc(C)n(Cc4ccccn4)c(=O)c32)cc2c1OCO2 (stereo not drawn)
inactive: activity change, negative = inhibition [1] -7.44% | activity change, negative = inhibition [2] -12.8% | activity, negative = inhibition [3] -4.06% | Potency [4] > 20.6 µM

Cc1ccc(C(=O)C2=C(O)C(=O)N(c3ncccn3)C2c2ccc(Cl)cc2)o1 (stereo not drawn)
inactive: activity change, negative = inhibition [1] -14% | activity change, negative = inhibition [2] 23% | activity, negative = inhibition [3] -10.8% | Potency [4] > 20.6 µM

CCOC(=O)c1[nH]c2cc3c(cc2c1NC(=O)CN1CC(C)CC(C)C1)OCO3 (stereo not drawn)
inactive: activity change, negative = inhibition [1] -14.1% | activity change, negative = inhibition [2] -21% | activity, negative = inhibition [3] -2.27% | Potency [4] > 20.6 µM

CCCC1C(c2ccc(OC)cc2)C(C#N)(C#N)C2(C#N)CC1(N)NC2=O (stereo not drawn)
inactive: activity change, negative = inhibition [1] 7.74% | activity change, negative = inhibition [2] -5.15% | activity, negative = inhibition [3] -5.79% | Potency [4] > 20.6 µM

COCCOCCOCCC(=O)NC1CC2CCC1(C)C2(C)C (stereo not drawn)
inactive: activity change, negative = inhibition [1] 13.7% | activity change, negative = inhibition [2] 0.73% | activity, negative = inhibition [3] -0.452% | Potency [4] > 20.6 µM

COc1cccc2c(=O)c(SC(F)(F)C(F)C(F)(F)F)c(C)[nH]c12 (stereo not drawn)
inactive: activity change, negative = inhibition [1] -13.4% | activity change, negative = inhibition [2] 4.93% | activity, negative = inhibition [3] 2.33% | Potency [4] > 20.6 µM

O=S(=O)(/C=C/c1ccccc1)Nc1ccc2c(c1)OCO2
inactive: activity change, negative = inhibition [1] -20.8% | activity change, negative = inhibition [2] -26.9% | activity, negative = inhibition [3] -22.1% | Potency [4] > 20.6 µM

COC(=O)c1ccc(C2/C(=C(\O)c3ccc4c(c3)OCCO4)C(=O)C(=O)N2CCCN(C)C)cc1 (stereo not drawn)
inactive: activity change, negative = inhibition [1] 10.1% | activity change, negative = inhibition [2] 5.87% | activity, negative = inhibition [3] -5.8% | Potency [4] > 20.6 µM

CCOC(=O)C(C)Oc1ccc2c(C)cc(=O)oc2c1C(C)=O (stereo not drawn)
inactive: activity change, negative = inhibition [1] 3.53% | activity change, negative = inhibition [2] 2.57% | activity, negative = inhibition [3] 4.2% | Potency [4] > 20.6 µM

COC(=O)CN(c1nc(C)cc(OC)n1)S(=O)(=O)c1ccccc1
inactive: activity change, negative = inhibition [1] -9.15% | activity change, negative = inhibition [2] -15.3% | activity, negative = inhibition [3] 8.46% | Potency [4] > 20.6 µM

Cn1c(=O)n(CC(=O)Nc2ccccc2)c2ccccc21
inactive: activity change, negative = inhibition [1] -5.57% | activity change, negative = inhibition [2] -4.15% | activity, negative = inhibition [3] -7.48% | Potency [4] > 20.6 µM

O=C(O)CC(C(=O)OCC1CCCO1)N1CCOCC1 (stereo not drawn)
inactive: activity change, negative = inhibition [1] 9.13% | activity change, negative = inhibition [2] -2.84% | activity, negative = inhibition [3] -0.575% | Potency [4] > 20.6 µM

CCC(C)Nc1nc(OC)nc(N(C)C#N)n1 (stereo not drawn)
inactive: activity change, negative = inhibition [1] 12.2% | activity change, negative = inhibition [2] 12.5% | activity, negative = inhibition [3] -0.957% | Potency [4] > 20.6 µM

COC(=O)CSc1nc(C)c(C(C)=O)cc1C#N
inactive: activity change, negative = inhibition [1] 4.99% | activity change, negative = inhibition [2] -0.342% | activity, negative = inhibition [3] 7.71% | Potency [4] > 20.6 µM

O=C(C1=C(O)C(=O)N(CCCN2CCOCC2)C1c1ccccn1)c1cc2ccccc2o1 (stereo not drawn)
inactive: activity change, negative = inhibition [1] 0.283% | activity change, negative = inhibition [2] 1.99% | activity, negative = inhibition [3] -5.61% | Potency [4] > 20.6 µM

CCN(CC)CCCN1C(=O)C(=O)/C(=C(/O)c2ccc(Cl)cc2)C1c1ccccn1 (stereo not drawn)
inactive: activity change, negative = inhibition [1] -3.4% | activity change, negative = inhibition [2] 5.22% | activity, negative = inhibition [3] -0.716% | Potency [4] > 20.6 µM

Nc1nnnn1CC(=O)OCc1cccc(Br)c1
inactive: activity change, negative = inhibition [1] -12.9% | activity change, negative = inhibition [2] 14.6% | activity, negative = inhibition [3] 12.3% | Potency [4] > 20.6 µM

Cc1nnc(N2CCCCC2)c2ccccc12
inactive: activity change, negative = inhibition [1] -1.88% | activity change, negative = inhibition [2] 13.3% | activity, negative = inhibition [3] -8.53% | Potency [4] > 20.6 µM

CC(=O)Oc1ccccc1C1OCCN1C(C)=O (stereo not drawn)
inactive: activity change, negative = inhibition [1] 14.2% | activity change, negative = inhibition [2] -10.3% | activity, negative = inhibition [3] 17% | Potency [4] > 20.6 µM

Cn1ncc2c(Nc3ccccc3Br)ncnc21
inactive: activity change, negative = inhibition [1] 5.55% | activity change, negative = inhibition [2] 17% | activity, negative = inhibition [3] -3.41% | Potency [4] > 20.6 µM
